TCR act: activators of T cell receptors. Potency, µM (series often up to 9.22 µM), for inactives: at the top dose activation of IL-2 secretion, hits mostly activators. primary human leukocytes, anti-CD3, IL-2 HTRF, 48 h. 330,000 tested, under 10 active; note: % of control where 0% means no effect
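TCR engagement came from a-CD3 beads alone, with compounds added to primary human leukocytes for 48 hr. Secreted IL-2 bridged europium cryptate- and d2-labelled anti-IL-2 antibodies, giving FRET emission at 665nm after 320nm excitation.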
Glioma ERSR ind: inducers of ER stress response in human glioma cells; U87-MG GRP78 promoter luciferase reporter, 16 h; Potency, µM, without a hit: top-dose activation, usual class: activators; 420,000 tested, 0.02% active; note: potency is the fitted concentration of half-maximal effect; series mostly up to about 76 µM; % of control where 0% means no effect; nearly all actives have a fitted effect of over 35% in size
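ERSR induction read as luciferase luminescence (Bright-Glo, 10 min at room temperature) in stably transfected human U87-MG glioma cells exposed to compounds for 16 h, using GRP78 as sensor.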
Mito fusion act: blocks mitochondrial division or promotes mitochondrial fusion | S. cerevisiae fusion-defective mutant growth rescue, CellTiterGlo 48 h | Potency, µM (titrated, usually from 46.1 µM), for inactives: top-dose growth rescue (activation), hits mostly activators | 320,000 tested, 0.23% active | AID 485298; note: potency is the fitted concentration of half-maximal effect; % of control where 0% means no effect; nearly all actives have a fitted effect of over 45% in size
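Read-out: ATP-based luminescence (CellTiterGlo, 10 min ambient) reporting growth of fusion-defective ts yeast after 48 hours at 37C on glycerol/ethanol YPEG medium in the presence of compound.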
MBNL1-CUG inh: inhibitors of human MBNL1 binding to CUG repeat RNA; TR-FRET MBNL1-His/biotin-(CUG)12 binding, 665/545 ratio; Potency, µM (doses to about 57.5 µM), for inactives: top-dose activity change, negative = inhibition, actives largely listed as inhibitors; 280,000 tested, 0.036% active; AID 2675; Q9NR56; active = well fitted inhibition curve with a large enough effect in the signal ratio, with a control signal flat, not every such curve was filed as active; inconclusive = small, poorly fitted or top-dose-only effect, or effect the other way, or a change in a side signal; inactive = no such curve, though single readings can be large or run the other way; the % refers to the signal ratio; note: potency is the fitted concentration of half-maximal effect; % is set by controls: 0 for no effect and ±100 for the full control effect
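Compound titration spanned 92 nM–58 uM against the MBNL1-His/biotin-(CUG)12 complex. After 60 min at room temperature with 5 nM streptavidin-XL665 and 0.055 ng/ul terbium anti-His, ratiometric 665/545 nm emission (Ex 340 nm) normalized to controls.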
AT treatment: potential ataxia-telangiectasia treatment | 320,000 tested, 0.19% active | Potency, µM (highest dose often 57.5 µM), without a hit: top-dose activation, hits mostly activators | F2112 A-T fibroblasts, KAP-1 phosphorylation AlphaLISA; neocarzinostatin DNA damage 30 min before lysis; note: potency is the fitted concentration of half-maximal effect; % of control where 0% means no effect; nearly all actives have a fitted effect of over 45% in size
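ATM-like activity read as KAP-1 phosphorylation via AlphaLISA donor/acceptor antibody pairs after lysis and 6 hr at 25C. Cells were ATM-null patient fibroblasts (F2112, hTERT), dosed 60 min, then exposed to the DSB inducer NCS for 30 min.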
ClpP mod: qHTS Assay for Activators of ClpP. ATP-dependent Clp protease proteolytic subunit (Bacillus subtilis (strain 168)), P80244. purified B. subtilis ClpP, FRET peptide cleavage, 20 min. Potency, µM (top dose mostly 57.5 µM), for inactives: at the highest dose activity change, negative = active. 340,000 tested, 1.9% active; active = well fitted falling curve with a large enough effect; inconclusive = small, poorly fitted or top-dose-only effect; inactive = no such curve, though single readings can be large or run the other way; note: potency is the fitted concentration of half-maximal effect; the source files actives as falling curves though it sought activators and does not explain the sign; nearly all actives have a fitted effect of over 65% in size
Target sequence (P80244 whole entry, looked up): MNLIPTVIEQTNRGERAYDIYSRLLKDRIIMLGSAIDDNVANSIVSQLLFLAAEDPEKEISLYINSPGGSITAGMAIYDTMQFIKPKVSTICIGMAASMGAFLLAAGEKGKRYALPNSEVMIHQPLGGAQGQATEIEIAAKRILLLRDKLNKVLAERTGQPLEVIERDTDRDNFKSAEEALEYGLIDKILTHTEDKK
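Purified B. subtilis ClpP, 10 microg/mL final in Tris/HCl pH8 with KCl, BSA, glycerol and Tween-20, cleaved an Abz/nitrotyrosine-quenched decapeptide. Fluorescence (ex 320, em 430) was read at 0 and 20 min at room temperature. Delta was normalized to 5.8 microM ADEP and DMSO/no-enzyme controls.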
* hit, by the source's call; ? = inconclusive; · = not tested or not shown; ! = not active in a repeat; [ ] = another dose, or the depositor's remark. Rows were chosen to be rich in hits. Some 1.8% of all compounds tested hit in one or more screens of this group. Unless noted, calls come from the whole dose curve; as a rule, active = well fitted curve in the direction sought with a large enough effect; inconclusive = small, poorly fitted or top-dose-only effect, or another doubt; inactive = no such curve, though single readings can be large; an effect the other way counts as inactive or inconclusive.

SMILES	TCR act	Glioma ERSR ind	Mito fusion act	MBNL1-CUG inh	AT treatment	ClpP mod
O=C(NCc1cccs1)c1cc(-c2ccccc2)nc2ccccc12	1%[46.1 µM]	-4%	?	3%	11%	-3%
CCCCNC(=O)/C(C#N)=C/c1ccc2c(c1)OCCO2	-3%[46.1 µM]	6%	0%	-6%	0%	25µM*
COc1ccccc1Nc1ncnc2scc(-c3ccc(F)cc3)c12	·	-2%	·	·	·	28µM*
COc1ccc(-c2ccc(C(C)=O)cc2)cc1C1C2C=CCCC2(C)C(=O)N1Cc1ccccc1 (configuration not stated)	·	-4%	·	·	·	·
Cc1ccc(SC/C(O)=C(\C#N)c2nc3ccccc3s2)cc1	2%	13%	-1%	-2%	5%	25µM*
COc1ccc(CCNCC(=O)Nc2ccc(OC(F)(F)F)cc2)cc1OC	-7%	-3%	-8%	-3%	-9%	0%
COCCn1c(=O)c(-c2cccs2)nc2cnc(N(C)C)nc21	·	1%	·	·	·	·
O=C(c1cc(C2CC2)nc2ccccc12)N1N=C(C(F)F)CC1(O)C(F)F (configuration not stated)	4%[46.1 µM]	-3%	1%	1%	0%	-7%
CCOC(=O)c1c(N)n(CCOC(=O)c2cccs2)c2nc3ccccc3nc12	-9%	-4%	0%	?	16%	7.9µM*
COC(=O)c1ccc2[nH]c(C)cc(=O)c2c1	9%	2%	-1%	4%	-3%	28µM*
Cc1oc(-c2ccccc2NC(=O)C2CCC2)nc1CNC(=O)c1ccccn1	·	6%	·	·	·	·
Cc1cccc(N2CCN(c3nc4ccc(C)cc4n4cnnc34)CC2C)c1 (configuration not stated)	·	1%	·	·	·	32µM*
CN(C)c1ccc(/C=N\Nc2ccc([N+](=O)[O-])cc2[N+](=O)[O-])cc1Br	·	-4%	·	·	·	0%
Oc1cccc(/C=N/c2c(-c3ccco3)nc3ccccn23)c1	4%	-3%	-6%	?	·	28µM*
Cc1ccc(-n2c(=O)c3c4c(sc3n(Cc3cc(=O)n5ccccc5n3)c2=O)CCC4)cc1C	-2%[46.1 µM]	-1%	-2%	·	3%	28µM*!
CCC(C)NC(=O)NC1C(NC(=O)NC(C)CC)N(C)C(=O)N1C (configuration not stated)	·	-1%	-1%	-6%	-3%	-2%
CCc1cc(C(=O)NCC2Cc3cc(C)cc(-c4cc(C(C)=O)ccc4F)c3O2)n(C)n1 (configuration not stated)	·	-3%	·	·	·	·
Cn1c(/C=N/O)nc2ccccc21	0%	-1%	0%	-4%	-3%	4%
CCOc1ccccc1CNC(=O)c1cn(C)c(=O)c2c1c1ccccc1n2C	-14%	0%	22%	-4%	0%	11µM*
CCOC(=O)CNc1c(-c2ccc(Cl)cc2)nc2cnccn12	-5%	-3%	5%	?	21%	28µM*
O=C(COC(=O)c1n[nH]c2ccccc12)NC(=O)NCc1ccco1	3%	1%	-2%	-13%	·	32µM*
O=C(COC(=O)c1ccccc1Cl)Nc1cccnc1Cl	-4%	-2%	3%	·	-6%	0%
CN1CCc2c(sc3c2C(=O)NC(c2ccccc2)N3)C1 (configuration not stated)	8%[46.1 µM]	-3%	25%	0%[11.5 µM]	0%	1%
Cc1cc(=O)n2c3ccccc3n(CC(O)CN3CCCCC3)c2c1C#N (configuration not stated)	-2%	-5%	-1%	-17%	4%	28µM*
CC(C)(O)C#Cc1ccc(CN2CCc3nnc(CNC(=O)c4cccc(F)c4)n3CC2)cc1	·	-4%	·	·	·	·
COCC(=O)Nc1cc(C(=O)N2CC3CCCC2C3)c2c(c1)nc(-c1ccncc1)n2C (configuration not stated)	·	-1%	·	·	·	·
COc1ccc(CCNc2ncnc3c2c(-c2ccccc2)cn3-c2ccc(Cl)cc2)cc1OC	·	-3%	·	·	·	22µM*

Compound activity deposited in PubChem by National Center for Advancing Translational Sciences (NCATS).
